# HEK293 viab: GF-AFC viability counterscreen for inhibitors of alpha-synuclein gene (SNCA) expression; HEK-293-SNCA-luc viability, GF-AFC fluorescence, 24 h; Potency, µM (doses to about 57.1 µM), for the others: at the top dose activity change, negative = cytotoxicity, hits mostly cytotoxic; 0.12% of 150,000 active; AID 1671193, 2021;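 also: potency is read from the fitted curve at half-maximal effect; 0% = DMSO-treated cells and -100% = medium-only wells without cells; nearly all actives have a fitted effect of over 30% in size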
#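 HEK-293-SNCA-luc cells (1500/well) plated 24 h, then exposed 24 h to a dilution series; GF-AFC added 30 min at 37C, fluorescence 405/540 nm; normalised to medium-only and DMSO wells, Hill fit.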
# IP6K1 inh: Primary qHTS assay for small molecule inhibitors of Inositol hexaphosphate kinase 1 (IP6K1); IP6K1 kinase, ADP-Glo luminescence, 2 h; active compounds read low; activity change, % (series mostly up to about 58 µM); 0.81% of 140,000 active; AID 1645851, 2021; in the data active = activity change below about -25%; also: % is scaled to controls: 0 for no effect and ±100 for the full control effect
#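 ADP-Glo luminescence measures ADP made by human IP6K1 during a 2 h RT reaction with ATP/IP6 (mix at 1.3 mM/130 uM); top library doses 57.5 and 19.1 uM final.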
# SNCA expr inhib: Primary qHTS assay for inhibitors of alpha-synuclein gene (SNCA) expression; AID 1671194, 2021; 0.17% of 140,000 active; Potency, µM (highest dose often 57.2 µM), for inactives: top-dose activity change, negative = inhibition, most hits filed as inhibitors; HEK-293 SNCA-luciferase knock-in, luminescence, 24 h;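 also: potency is read from the fitted curve at half-maximal effect; plate controls were DMSO cells for no effect and cell-free wells for full effect; nearly all actives have a fitted effect of over 45% in size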
# KDM5B inhibitor: Primary screen for KDM5B Histone Demethylases FDH-coupled qHTS. AID 1347165, 2019. KDM5B demethylase, FDH-coupled NADH fluorescence (FDH is formaldehyde dehydrogenase). Potency, µM (doses to about 57.7 µM), most hits filed as inhibitors. 2.6% of 220,000 active; also: potency is read from the fitted curve at half-maximal effect; 0% is about no effect; nearly all actives have a fitted effect of over 70% in size
#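 Inhibition is measured as reduced NADH fluorescence generation from FDH coupling to formaldehyde release. Truncated KDM5BΔAP at 200 nM final acts on H3K4me3 peptide (12.5 µM in substrate mix) in pH 7.5 HEPES buffer with Tween-20, 30 min, room temperature.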
# * marks the source's active call; other numbers are inactive results; i = inactive; ? = inconclusive; nt = no result given; ! = a repeat was not active; [ ] = remark or other dose. Rows were chosen to be rich in hits. Some 2.9% of all compounds tested hit in one or more screens of this group. Unless noted, calls follow the shape of the dose curve; as a rule, active = well fitted curve in the direction sought with a large enough effect; inconclusive = small, poorly fitted or top-dose-only effect, or another doubt; inactive = no such curve, though single readings can be large; an effect the other way counts as inactive or inconclusive.
SMILES,HEK293 viab,IP6K1 inh,SNCA expr inhib,KDM5B inhibitor
CCS(=O)(=O)c1ccc2oc([C@H]3CCN(C(C)C)C3)nc2c1,8.4%[87.6 µM],-4.2,201.7%[87.6 µM],39.8µM*
O=C(NCc1nnc2c(-c3nc(C4CC4)no3)cccn12)c1cc(F)ccc1F,9.8%,16.5,-6.2%,28.2µM*
CNC(=O)C1(C)CN(Cc2ccccc2)Cc2ccc(Nc3ccccc3)nc21 (centres undefined),?,-2.3,-14.2%[87.6 µM],35.5µM*
CCOc1ccc(/C=C/c2nc3ccccc3n2S(=O)(=O)c2cccc(Cl)c2)cc1,-10.3%,-31.1*,-94.2%,i
Cc1ccc(S(=O)(=O)N2CCN(Cc3csc(C)n3)CC2)c(Br)c1,nt,nt,nt,i
CN(C)C[C@@H]1CN(c2ncccn2)C[C@H]1NC(=O)Cc1cccc(Cl)c1,-4.7%,11.7,-0.6%,?
CN1CCN(c2ccc(-c3nccc4c(=O)cc(N(C)c5ccccc5)oc34)cn2)CC1,-28.9%[87.6 µM],-7.5,122.8%[87.6 µM],?
O=C1NC2(CCN(Cc3ccc(F)cc3)C2)COc2ccccc21 (centres undefined),-8.0%[87.6 µM],23.0,-22.7%[87.6 µM],?
N#Cc1cccnc1N1CCN(Cc2cn(-c3ccccc3)nn2)CC1,-2.3%,-12.3,-12.2%,22.4µM*
COc1ccc(-c2nc(C3CC3)nc3c2CCN(CCC(C)C)CC3)cc1,-4.5%,12.0,?,79.4µM*
O=C(NCCCO)c1ccc(-c2ncc3cnc(-c4cccc(F)c4)cn23)cc1,-4.9%[87.6 µM],-14.2,13.7%[87.6 µM],?
COc1ccc(-c2ncc(CN3CCCC4(C3)CN(C)C(=O)O4)cn2)cc1 (centres undefined),-6.1%,-11.0,8.0%,14.1µM*
Cc1noc(C)c1Cc1ccc(C(=O)N2CCC(c3nc(C(=O)N4CCCC4)c(C)o3)CC2)o1,-4.6%,4.7,-9.6%,nt
CC(C)c1noc(-c2ccn3c(CNC(=O)c4ccoc4)nnc3c2)n1,4.9%,-9.8,-11.6%,28.2µM*
O=C(CN1CCN(c2ccccn2)CC1)Nc1cc(F)ccc1F,nt,nt,nt,i
CN1CCC2(C1)CN(Cc1ccccc1)c1ccc(C(=O)NC3CCC(O)CC3)cc12 (centres undefined),0.1%[87.6 µM],9.8,5.2%[87.6 µM],39.8µM*
CCOc1cccn2c(=O)c(-c3cc(C)n(-c4ccc(Cl)cc4)n3)c(C)nc12,-4.2%,2.9,-16.1%,?
COCC(=O)NC[C@@H]1C=C(C)[C@H](Cc2nc3ccc(C(=O)OC)cc3[nH]2)C[C@H]1C(C)C,-24.3%[87.6 µM],2.4,85.4%[87.6 µM],i
CC(C)(C)c1nc(C(=O)NCc2cccnc2)n2ccccc12,-4.5%,-13.7,-29.8%,100µM*
O=C(Cc1ccccn1)NC1CCN(c2nc3ncccc3o2)CC1,6.1%,-10.5,-5.2%,25.1µM*!
N#Cc1cccc(-c2c(C(=O)NCc3cccc(Cl)c3)nc3sccn23)c1,-2.7%,3.2,-1.2%,nt
CC1(Cc2ccc3c(c2)OCO3)CCCN(C(=O)c2cncc(Cl)c2)C1 (centres undefined),-11.1%,25.5,3.8%,i
COCCOc1ncccc1-c1noc([C@@H]2CCCN2Cc2ccc(S(C)(=O)=O)cc2)n1,2.5%,6.4,41.5%,i
Cc1nc(C)c(C(=O)N2CCC(N3CC4CC(C3)[C@H]3CCCC(=O)N3C4)CC2)s1 (some centres undefined),-6.6%,9.0,-7.9%,15.8µM*
COc1ccc(C(=O)NCc2nnc3ccc(-c4ccc(C)cc4)nn23)c(C)c1,-7.7%,9.9,-16.0%,28.2µM*
SMILES,HEK293 viab,IP6K1 inh,SNCA expr inhib,KDM5B inhibitor
O=C(Nc1ccc(Cl)cc1)c1ccc2c(c1)n(Cc1ccccc1)c(=O)c1ccnn12,-13.7%,-5.7,120.4%,20µM*
c1ccc(OCCn2c(CN3CCCCCC3)nc3ccccc32)cc1,nt,nt,nt,i
CCn1ccc(C(=O)N2C[C@@H](COC)[C@H](c3nc(C)no3)C2)n1,?,-6.0,?,i
CCOc1ccc(-c2nc(C3CC(=O)N(c4ccc(Cl)cc4)C3)no2)cc1 (centres undefined),-7.9%,-4.2,12.7%,31.6µM*
CNC(=O)c1cc(C2CC2)nc2onc(C3CCCN(C(=O)c4ccccc4C)C3)c12 (centres undefined),nt,-11.6,nt,nt
COCc1ccc2c(c1)c(OC(C)(C)C(=O)NC1CC1)nn2Cc1ccccc1,-4.1%[87.6 µM],-3.8,23.6%[87.6 µM],35.5µM*
Cc1nc2scc(CC(=O)NCCC(C)C)n2c(=O)c1-c1cc(C)n(-c2ccc(F)cc2)n1,-7.2%,-4.7,-17.3%,28.2µM*
CC(=O)N1CCN(C(=O)c2ccc3nnc(-c4cc[nH]c4)n3c2)CC1,3.5%,-5.2,-10.2%,nt
c1ccc(-c2cnc(Nc3ccncc3)c3c2CCO3)cc1,-25.5%[87.6 µM],-14.2,52.4%[87.6 µM],?
COc1ccc(C(=O)N2CCCC3(C2)Nc2cccnc2NC3=NC2CCCC2)cc1F (centres undefined),-27.6%,0.6,4.5%,?
Cc1nc2c(OCC(=O)c3ccccc3)cccn2c(=O)c1-c1cc(C)n(-c2ccc(Cl)cc2)n1,3.5%,-1.7,?,15.8µM*
CC(C)Oc1ccccc1CN1C[C@@H](CO)[C@H](c2ccncc2)C1,1.8%,3.0,?,i
Cc1ccc(NC(=O)C2(CCO)CCN(c3ncccn3)C2)cc1 (centres undefined),0.0%,11.4,?,28.2µM*
OCC1CCCCN1CCNc1nccc(-c2cccnc2)n1 (centres undefined),-3.8%,7.7,-12.4%,25.1µM*
COc1ccc(-c2noc([C@@H]3CCCN3C(=O)Cc3ccc(C)cc3)n2)cc1,-23.9%,8.8,-6.8%,i
CCc1nc2nccc(-c3ccc(Br)cc3)n2n1,22.2%,12.4,3.6%,15.8µM*
CCN(CC)c1cc(CCC(=O)N2CCC(C)CC2)ccn1,-19.4%,0.1,?,25.1µM*
COc1cccc(F)c1-c1ccc2c(n1)c(=O)ncn2Cc1ccccc1,-7.1%[87.6 µM],7.7,1.5%[87.6 µM],i
O=C(C1CCCN(Cc2cccc(-c3ccsc3)c2)C1)N1CCCC1 (centres undefined),nt,1.0,nt,nt
CNC(=O)C1c2c(OC)ccc3c2C(=CC(C)(C)CO3)CN1Cc1ccccc1 (centres undefined),nt,20.0,nt,nt
O=C1Nc2ccc(-c3ccccc3F)cc2C(=O)N2CCN(C(=O)c3ccco3)C[C@@H]12,-0.1%[87.6 µM],-1.4,-8.1%[87.6 µM],35.5µM*
CCO[C@H]1CN(C(=O)CCc2ccc(-c3ccc(Cl)cc3)[nH]2)C[C@@H]1O,8.3%,-1.0,37.2%,28.2µM*
CN1CCN(c2ccc(NC(=O)c3cc(F)cc(F)c3)nc2)CC1,nt,nt,nt,i
CCn1cc(CN2CCC3(CC2)CN(C)CC3COC)cn1 (centres undefined),-24.9%,17.3,6.5%,25.1µM*
O=c1c2nc(-c3cccc(O)c3)ccc2ncn1-c1ccccc1,-6.6%[87.6 µM],12.5,15.2%[87.6 µM],i

# Compound activity (PubChem BioAssay)
